These results are taken from PubChem BioAssay AID504332 (National Center for Advancing Translational Sciences (NCATS), 2011).

The campaign covered roughly 350,000 compounds. About 31,000 (8.9%) were called active. Roughly 15% stayed inconclusive and do not appear here. Shown is part of a subset that was picked to be rich in actives. Where a call stands in place of a potency, no number is given. Values without a mark were called inactive. Calls follow the shape of the dose curve; as a rule, active = well fitted inhibition curve with a large enough effect; inconclusive = small, poorly fitted or top-dose-only effect; inactive = no such curve, though single readings can be large or run the other way.
Potency is read from the fitted curve at half-maximal effect.

Sequence of Histone-lysine N-methyltransferase EHMT2 (Homo sapiens) (Q96KQ7 913-1193 limits assumed): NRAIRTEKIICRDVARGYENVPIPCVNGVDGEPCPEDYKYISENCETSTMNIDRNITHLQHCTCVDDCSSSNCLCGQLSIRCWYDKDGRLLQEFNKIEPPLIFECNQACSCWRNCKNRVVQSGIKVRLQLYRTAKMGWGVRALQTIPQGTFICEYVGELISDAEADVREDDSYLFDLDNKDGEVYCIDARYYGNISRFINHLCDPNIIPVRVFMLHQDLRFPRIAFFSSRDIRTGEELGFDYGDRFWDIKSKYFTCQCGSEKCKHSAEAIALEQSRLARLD

The test addresses Histone-lysine N-methyltransferase EHMT2 (Homo sapiens) (UniProt Q96KQ7). Kind of test: qHTS Assay for Inhibitors of Histone Lysine Methyltransferase G9a. Also: nearly all actives have a fitted effect of over 75% in size. To be noted: G9a H3K9 monomethylation, AlphaScreen, 2 h; series mostly up to 59 µM. A digest of the protocol:
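G9a (20 nM) preincubated 15 min RT with compounds, then 500 nM biotinylated H3K9 peptide and 20 uM SAM added; 2 h RT reaction. Monomethyl-H3K9 product detected by AlphaScreen with anti-H3K9me1 antibody, streptavidin donor and anti-rabbit IgG acceptor beads.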
For `Cc1ccc(-c2cnc(NC(=O)CCC(=O)N(C)Cc3ccccc3)n2C)cc1`, the activity, negative = inhibition is -4.41% [at 12.7 µM].

Turning to `CCC1C(=O)NCCN1C(=O)c1ccc2nc(Cc3ccc(OC)cc3)oc2c1` (stereo not given), the Potency result was “inactive”.

On to `Oc1c(C(c2ccccn2)N2CCOCC2)ccc2cccnc12` (stereo not given), for which the Potency was 8.91 µM (active).

As to `Cn1c(N)cc(-c2ccc(F)cc2)c(C#N)c1=O`, the Potency result is “inactive”.

Take `C/C(=N\NC(=O)Cc1ccc(Cl)cc1)c1ccccn1`: the Potency result was “inactive”.

On to `CN(Cc1nc2ccccc2s1)C(=O)c1ccc(F)cc1`, for which the Potency result is “inactive”.

As to `CCN(CC(=O)Nc1c(F)cccc1F)C(=O)CN1c2cccc3cccc(c23)S1(=O)=O`, the activity, negative = inhibition was 5.18% [at 0.501 µM].

For the compound `CCCc1[nH]nc2c1C(C1CC=CCC1)C(C#N)=C(N)O2` (stereo not given), the Potency result was “inactive”.

As for `Cc1nc2sc(C(c3ccco3)N3CCOCC3)c(O)n2n1` (stereo not given), the Potency is 11.2 µM (active).

With `CCOc1ccc(CN2CCN(Cc3ccc4cc(F)ccc4n3)CC2CCO)cc1` (stereo not given), the activity, negative = inhibition was 1.12% [at 102 µM].

Regarding `Cc1ccccc1NC(=O)Cn1cc(C(=O)c2cccs2)c2ccccc21`, the Potency entry is “inactive”.

As to `O=C1N/C(=N\N=C\c2ccco2)SC1Cc1ccc(F)cc1` (stereo not given), the Potency result is “inactive”.

For `CCOc1cc(/C=C/c2nc3ccccc3c(=O)[nH]2)cc(Br)c1OC`, the Potency is 50.1 µM (active).

As to `COc1ccccc1/C=C/C1=NC(=C\N(C)C)/C(=O)O1`, the Potency result is “inactive”.

In the case of `CC(C)C(=O)N1CCN(CCN=CC2=C(O)CC(c3ccco3)CC2=O)CC1` (stereo not given), the Potency was 50.1 µM (active).

For the compound `Cc1[nH]n(-c2cccc(Cl)c2)c(=O)c1-c1ccc(Cl)cc1`, the Potency entry was “inactive”.

Regarding `CC(C)N1C(=O)C2C(C(=O)NC3CCCCC3)C3C=CC2(O3)C1C(=O)NC1CCCC1` (stereo not given), the Potency entry was “inactive”.

For the compound `COC(=O)C1(C)CC1(c1ccccc1)c1ccccc1` (stereo not given), the Potency result is “inactive”.

Consider `CCCCN(Cc1ccccc1)C(=O)C1CCN(Cc2sccc2C)CC1`, for which the Potency was 14.1 µM (active).

On to `Cc1cccc(C)c1NC(=O)CNC(=O)c1c(C)nn(-c2ccccc2)c1C`, for which the Potency entry was “inactive”.

For the compound `CCn1c(Cc2ccc(OC)cc2)nnc1SCC(=O)Nc1ccc(N2CCOCC2)cc1`, the Potency result was “inactive”.

With `C/C=C(/C)C(=O)OC1Cc2c(ccc3ccc(=O)oc23)OC1(C)C` (stereo not given), the activity, negative = inhibition is 25.6% [at 12.7 µM].

With `COc1ccc(/C=C2\SC(=S)N(CCC(=O)Nc3cccc(C(=O)O)c3)C2=O)cc1OC`, the Potency result is “inactive”.

Turning to `COCCNC(=O)CCCN1C(=O)c2ccccc2Sc2ncccc21`, the Potency entry is “inactive”.

With `O=S(=O)(c1ccc(-c2ccno2)s1)N1CCCCC1`, the Potency entry was “inactive”.

`CCN(CC)c1ccc(NC(=O)c2ccc(Cl)nc2)cc1`: the Potency is 10 µM (active).

Turning to `c1ccc(Cc2ccc(OCCn3ccnc3)cc2)cc1`, the Potency result is “inactive”.

For the compound `CCOc1cccc2sc(N3CCN(C(=O)C4CC4)CC3)nc12`, the Potency entry was “inactive”.

`CCOC(=O)c1cc(-c2ccc(OC)c(S(=O)(=O)Nc3ccc(OC)cc3OC)c2)on1`: the Potency result is “inactive”.

With `CS(=O)(=O)c1ccc2nc(NC(=O)CN3CCCCCC3)sc2c1`, the Potency is 17.8 µM (active).

With `O=C(NCc1ccccc1CN1CCCC1)c1cccc(S(=O)(=O)Nc2ccc(F)cc2)c1`, the Potency entry was “inactive”.

For the compound `COc1cc(CN2CCN(Cc3ccc(C)cc3)CC2)c([N+](=O)[O-])cc1OC`, the Potency is 4.47 µM (active).

As for `COc1cc(C)cc(CN2CCC(Cc3ccccc3)CC2)c1O`, the activity, negative = inhibition was -9.7% [at 2.33 µM].

Turning to `COc1ccc(C(=O)C2CCCN(S(=O)(=O)c3cccc(C)c3)C2)c(C)c1` (stereo not given), the Potency result was “inactive”.

Regarding `CC(C)c1ccc(NC(=O)c2cc(S(=O)(=O)N3CCc4ccccc4C3)ccc2F)cc1`, the Potency is 25.1 µM (active).

With `COc1ccc(C2NC(=O)c3ccccc3N2)cc1` (stereo not given), the Potency entry is “inactive”.

For the compound `Cc1ccc2cccc(NC(=O)c3cccc4ccccc34)c2n1`, the Potency entry was “inactive”.

Regarding `CCn1c(=O)cc(OCC(=O)Nc2cc(Cl)c(OC)cc2OC)c2ccccc21`, the Potency result was “inactive”.

For the compound `CCc1noc(C)c1C(=O)N1CCCSC1=Nc1ccccc1OC`, the activity, negative = inhibition is -2.08% [at 102 µM].

Consider `O=C(C1CC1)N1CCc2cc(Br)cc(S(=O)(=O)N3CCN(c4ccccc4F)CC3)c21`, for which the Potency result was “inactive”.

Take `O=C(CSc1n[nH]c(-c2ccccc2)n1)N1CCCCC1`: the Potency entry was “inactive”.

Regarding `O=C(CN1C(=O)COc2ccc(S(=O)(=O)N3CCCCCC3)cc21)N1CCN(c2cccc(C(F)(F)F)c2)CC1`, the Potency entry is “inactive”.

Regarding `COc1ccc(C)cc1S(=O)(=O)Nc1cc2c3c(c1)CCC(=O)N3CCC2`, the Potency result is “inactive”.

Consider `CC(Sc1nnc(-c2cccs2)n1C1CC1)C(=O)NCC1CCCO1` (stereo not given), for which the activity, negative = inhibition is 29.1% [at 12.7 µM].

Take `COc1ccc(NC(=O)N2CCCC(C(=O)Nc3ccccc3OC)C2)cc1` (stereo not given): the Potency entry is “inactive”.

Consider `COc1cc(NC(=O)c2noc3c2CSc2ccccc2-3)cc(OC)c1OC`, for which the Potency is 1.78 µM (active).

As to `Cc1ccc2c(c1)N(CC(=O)NCCc1ccc(Cl)cc1)C(=O)c1cccnc1O2`, the Potency result is “inactive”.

Consider `COc1cccc(CNCCc2c[nH]c3ccccc23)c1OCc1ccccc1F`, for which the Potency is 44.7 µM (active).

Turning to `CCOC(=O)[C@H]1[C@H]2COc3ccc(OC)cc3[C@@H]2N2C(=O)c3ccc(F)cc3NC(=O)[C@@]12C`, the activity, negative = inhibition was 22.3% [at 2.33 µM].

`CC(=O)c1c(C)[nH]c(=S)c(C#N)c1-c1ccc(F)cc1`: the Potency was 1.41 µM (active).

As to `CC1CCCCC1NC(=O)COC(=O)Cc1ccc(Cl)cc1` (stereo not given), the Potency entry was “inactive”.

As to `CC1CCN(c2ccc([N+](=O)[O-])c(SCCO)c2)CC1`, the Potency entry was “inactive”.

With `O=[N+]([O-])c1ccc(N2CCNCC2)cc1NCc1cccnc1`, the Potency entry was “inactive”.

On to `O=C(CNC(=O)c1cccnc1)N/N=C/c1cc(Br)c(O)c(Br)c1`, for which the Potency result is “inactive”.

With `O=C(/C=C/Nc1ccccc1OC(F)(F)F)C(F)(F)F`, the Potency entry is “inactive”.

Turning to `Cc1nnnn1/C(=C\c1ccccc1)C(=O)OCC(=O)N1CC2(C)CC1CC(C)(C)C2` (stereo not given), the Potency entry is “inactive”.

In the case of `CCS(=O)(=O)N1CCc2cc(C(=O)NCc3ccc(OC)cc3)ccc21`, the Potency entry was “inactive”.

For the compound `CSCC[C@H](NC(=O)N1CCn2c1nc1ccccc12)C(=O)NCc1ccc2c(c1)OCO2`, the Potency result is “inactive”.

`O=C(O)c1ccccc1-c1ccccc1C(=O)Nc1nccs1`: the Potency entry was “inactive”.

As to `CCN(c1ncnc2c1cnn2-c1ccc(C)cc1)C1CCCCC1`, the Potency entry is “inactive”.
